The values below come from PubChem BioAssay (Tox21).

The nature of experiment [1]: Nuclear factor erythroid 2-related factor 2/antioxidant responsive element (Nrf2/ARE) small molecule agonists: qHTS cell viability counter screen in human keratinocytes (AID 1919968; active = well fitted curve in the direction sought with a large enough effect in the repeat runs; an effect the other way counts as inactive or inconclusive; note: nearly all actives have a fitted effect of over 55% in size; note: potency is the fitted concentration of half-maximal effect). The procedure, abridged: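 Fluorescence read-out from CellTiter-Fluor after 1 h at 37 C. Wells held HaCaT-derived ARE-luciferase reporter cells (1,500/well) treated 23 h with DMSO-dissolved compounds. Run in the same wells as the luciferase agonist read.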
(In general: qHTS replaces the single test concentration by a dilution series.)

The nature of experiment [2]: Nuclear factor erythroid 2-related factor 2/antioxidant responsive element (Nrf2/ARE) small molecule agonists: luciferase reporter gene qHTS assay in human keratinocytes (AID 1919969). Note: nearly all actives have a fitted effect of over 35% in size. Background: Reporter assays use an easily measured gene product as a stand-in for the process of interest.
In experiment [3] the target is Gonadotropin-releasing hormone receptor (Homo sapiens) (UniProt P30968). Nature of the experiment: Human gonadotropin-releasing hormone receptor (GnRHR) small molecule agonists, calcium flux assay in GnRHR-HEK293 cells (AID 1920063). Note: nearly all actives have a fitted effect of over 35% in size. Note: potency is the fitted concentration of half-maximal effect. The procedure, abridged: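 Calcium-dye fluorescence, Ex/Em=480/540, recorded every 1 sec over 3 min after compound addition to GnRHR-HEK293 cells. Cells had been seeded 18 hours earlier and dye-loaded for 1 hour at 37 C. Fifteen concentrations, triplicates.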
For orientation: A change in cytosolic calcium serves as a functional read-out for many receptors and channels.

In experiment [4] the target is KiSS-1 receptor (Homo sapiens) (UniProt Q969F8). Nature of the experiment: Human kisspeptin (KISS1R) small molecule agonists, calcium flux assay in KISS1R-HEK293 cells (AID 1920064; active = well fitted curve in the direction sought with a large enough effect in the repeat runs; an effect the other way counts as inactive or inconclusive). The essentials: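 Calcium flux read-out: kinetic fluorescence at Ex/Em=480/540, 1 s intervals over 3 min, after pin-tool compound addition to dye-loaded KISS1R-HEK293 cells. Fifteen concentrations, triplicates.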

Experiment [5] is described as follows: G protein-coupled receptor (GPCR) small molecule agonists, calcium flux assay: HEK293 wild type cell line counter screen (AID 1920065). The procedure, abridged: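 Agonist mode; 18 h seeding at 37 C, 1 h dye load at 37 C; compounds pinned from DMSO, ATP as positive control; kinetic fluorescence 480/540 nm, 3 min, 1 s reads; 15 concentrations, triplicate.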
A short description of experiment [6]: p53 small molecule agonists, cell-based qHTS assay with rat liver microsomes (AID 1963578). The procedure, abridged:
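Fluorescence from a beta-lactamase reporter under a p53 response element was measured after cells had been incubated 16 h at 37 C with test compound and rat liver microsomes plus NADPH (0.5 mg/mL final each).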

The nature of experiment [7]: p53 small molecule agonists, cell-based qHTS assay with human liver microsomes: qHTS cell viability counter screen (AID 1963579). Note: nearly all actives have a fitted effect of over 45% in size. Note: potency is the fitted concentration of half-maximal effect. The essentials: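 Seed p53RE-bla cells at 4,000 per well; incubate 5 h at 37 C; add compound, human liver microsomes and NADPH; incubate 16 h at 37 C; add CellTiter-Glo; after 30 min at room temperature, read luminescence.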
Experiment [8] is described as follows: p53 small molecule agonists, cell-based qHTS assay with rat liver microsomes: qHTS cell viability counter screen (AID 1963580). Note: nearly all actives have a fitted effect of over 45% in size. The procedure, abridged: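 Cytotoxicity counter screen: intracellular ATP read by CellTiter-Glo luminescence in the p53 reporter wells. HCT-116 p53RE-bla cells were treated for 16 h at 37 C alongside rat liver microsomes and NADPH, each 0.5 mg/mL final.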

A short description of experiment [9]: p53 small molecule agonists, cell-based qHTS assay (AID 1963582; active = well fitted activation curve with a large enough effect in the signal ratio in the repeat runs, not every such curve was filed as active; the % refers to the signal ratio). The essentials:
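Fluorescence intensity read-out of a beta-lactamase reporter under a p53 response element. Cells were exposed to DMSO-dissolved compounds for 16 h at 37 C, then developed with FRET substrate for 2 h at RT.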

The target of experiment [10] is 5-hydroxytryptamine receptor 2A (Homo sapiens) (UniProt P28223). Nature of the experiment: 5-hydroxytryptamine receptor 2A (HTR2A) small molecule agonists, cell-based qHTS assay (AID 1963587). Note: nearly all actives have a fitted effect of over 30% in size. Note: potency is the fitted concentration of half-maximal effect. The procedure, abridged: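 Kinetic calcium-flux fluorescence (2 min, 1 sec intervals) after compound addition in agonist mode. HTR2A-CHO cells were cultured 18 h, then dye-loaded 1 h at 37 C.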

For experiment [11], the target named is Muscarinic acetylcholine receptor M1 (Homo sapiens) (UniProt P11229). Nature of the experiment: Cholinergic receptor muscarinic 1 (CHRM1) small molecule antagonists, cell-based qHTS assay (AID 1963588). Note: nearly all actives have a fitted effect of over 40% in size. Note: potency is the fitted concentration of half-maximal effect. The essentials:
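Compounds were tested at 15 concentrations in three independent runs. Dye-loaded CHRM1-CHO cells were exposed 5 min at room temperature before stimulation by acetylcholine added at 50nM. Intracellular calcium was read kinetically on FDSS for 3 min.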

Experiment [12] is described as follows: cAMP Responsive Elements (CRE) small molecule agonists, cell-based qHTS assay (AID 1963590). The essentials:
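Beta-lactamase reporter readout: LiveBLAzer B/G FRET substrate, 2 h at room temperature, added after 3 h compound treatment of CRE-bla HEK 293T cells at 37 C/5% CO2.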

Experiment [13] can be described thus: cAMP Responsive Elements (CRE) small molecule antagonists, cell-based qHTS assay (AID 1963591; active = well fitted inhibition curve with a large enough effect in the signal ratio in the repeat runs, not every such curve was filed as active; the % refers to the signal ratio). The essentials:
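HEK293T CRE-bla; 18 h preincubation; compound pin-transfer; NKH477 0.25 uM final, 3 h, 37 C; LiveBLAzer FRET substrate 2 h RT.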

Experiment [14] addresses Beta-2 adrenergic receptor (Homo sapiens) (UniProt P07550). Nature of the experiment: Adrenergic beta2 receptor (ADRB2) small molecule antagonists, cell-based qHTS assay (AID 1963592). Note: nearly all actives have a fitted effect of over 50% in size. Note: potency is the fitted concentration of half-maximal effect. The procedure, abridged:
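Assay format: CHO-ADRB2 cells, 18-20hr seeding at 37C/5% CO2, then compound plus 1nM isoproterenol agonist mix for 0.5hr RT. Homogeneous time-resolved fluorescence cAMP detection after 1hr, expressed as 665/615 nm ratio.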

In experiment [15] the target is D(2) dopamine receptor (Homo sapiens) (UniProt P14416). Nature of the experiment: Dopamine D2 receptor (DRD2) small molecule agonists, cell-based qHTS assay (AID 1963594). Note: nearly all actives have a fitted effect of over 35% in size. The procedure, abridged:
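cAMP accumulation in DRD2-HEK293 cells measured by HTRF after 1 h detection; compounds added 10 min before NKH477 (200nM […]) forskolin-analogue stimulation, 30 min at room temperature, with Ro20-1724 present at 0.1 mM final.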

Experiment [16] shares this target. Nature of the experiment: Dopamine D2 receptor (DRD2) small molecule antagonists, cell-based qHTS assay (AID 1963595; active = well fitted inhibition curve with a large enough effect in the signal ratio in the repeat runs, with a control signal flat; the % refers to the signal ratio; note: potency is the fitted concentration of half-maximal effect). The essentials: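 Readout: HTRF cAMP, cAMP-d2 competing with cellular cAMP for anti-cAMP cryptate, read after 1 h. Cells: DRD2-HEK293. Conditions: 0.1 mM Ro20-1724, 12 nM quinpirole, 200 nM NKH477, 30 min RT.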
Experiment [17] can be described thus: p53 small molecule agonists, cell-based qHTS assay: qHTS cell viability counter screen (AID 1963581). Note: nearly all actives have a fitted effect of over 45% in size. Note: potency is the fitted concentration of half-maximal effect. The essentials:
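Cytotoxicity read-out: ATP-based luminescence (CellTiter-Glo, 30 min RT) measured in the same wells as the p53 reporter assay, HCT-116 p53RE-bla cells, 16 h compound exposure at 37 C.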

Experiment [18] has as its target 5-hydroxytryptamine receptor 2A (Homo sapiens) (UniProt P28223). Nature of the experiment: 5-hydroxytryptamine receptor 2A (HTR2A) small molecule antagonists, cell-based qHTS assay (AID 1963586). Note: nearly all actives have a fitted effect of over 45% in size. The procedure, abridged:
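CHO cells stably expressing human HTR2A were plated for 18 h at 37 C, then loaded with calcium dye for 1 h. Compounds were preincubated 5 min at room temperature before DOI (4 nM solution) was added. Kinetic fluorescence was read for 3 min.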

Experiment [19] addresses Muscarinic acetylcholine receptor M1 (Homo sapiens) (UniProt P11229). Nature of the experiment: Cholinergic receptor muscarinic 1 (CHRM1) small molecule agonists, cell-based qHTS assay (AID 1963589). Note: nearly all actives have a fitted effect of over 35% in size. Note: potency is the fitted concentration of half-maximal effect. The essentials:
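Calcium flux read-out: kinetic fluorescence at 1 sec intervals after pin-tool compound addition to dye-loaded CHRM1-CHO cells (human M1). Agonist mode; 15 concentrations tested in triplicate independent runs.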

The target in experiment [20] is Beta-2 adrenergic receptor (Homo sapiens) (UniProt P07550). Nature of the experiment: Adrenergic beta2 receptor (ADRB2) small molecule agonists, cell-based qHTS assay (AID 1963593).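 Note: CHO cells stably overexpressing human ADRB2.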 The essentials: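 CHO cells stably over-expressing ADRB2 were plated overnight at 37C, then dosed with compounds plus a stimulation mix containing 100uM IBMX and 25uM Ro-20-1724 for 0.5hr at room temperature. cAMP was measured by HTRF competition, 1hr.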

The structures appear in SMILES notation. A number with no mark means an inactive call. Inconclusive results are not listed. Activity calls are given as the source filed them. Unless noted, calls come from the whole dose curve.

Chain of KiSS-1 receptor (Homo sapiens) (Q969F8 whole entry, looked up): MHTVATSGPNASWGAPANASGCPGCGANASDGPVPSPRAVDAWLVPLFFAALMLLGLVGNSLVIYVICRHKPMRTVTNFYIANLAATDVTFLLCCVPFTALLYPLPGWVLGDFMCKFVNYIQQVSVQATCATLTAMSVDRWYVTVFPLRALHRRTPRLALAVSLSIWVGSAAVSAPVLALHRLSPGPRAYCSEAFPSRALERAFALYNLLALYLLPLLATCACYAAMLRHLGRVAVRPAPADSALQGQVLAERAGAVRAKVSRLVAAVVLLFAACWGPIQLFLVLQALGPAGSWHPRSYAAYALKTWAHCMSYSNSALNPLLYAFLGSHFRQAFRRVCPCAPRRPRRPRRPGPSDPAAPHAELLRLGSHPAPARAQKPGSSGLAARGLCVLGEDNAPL
Chain of 5-hydroxytryptamine receptor 2A (Homo sapiens) (P28223 whole entry, looked up): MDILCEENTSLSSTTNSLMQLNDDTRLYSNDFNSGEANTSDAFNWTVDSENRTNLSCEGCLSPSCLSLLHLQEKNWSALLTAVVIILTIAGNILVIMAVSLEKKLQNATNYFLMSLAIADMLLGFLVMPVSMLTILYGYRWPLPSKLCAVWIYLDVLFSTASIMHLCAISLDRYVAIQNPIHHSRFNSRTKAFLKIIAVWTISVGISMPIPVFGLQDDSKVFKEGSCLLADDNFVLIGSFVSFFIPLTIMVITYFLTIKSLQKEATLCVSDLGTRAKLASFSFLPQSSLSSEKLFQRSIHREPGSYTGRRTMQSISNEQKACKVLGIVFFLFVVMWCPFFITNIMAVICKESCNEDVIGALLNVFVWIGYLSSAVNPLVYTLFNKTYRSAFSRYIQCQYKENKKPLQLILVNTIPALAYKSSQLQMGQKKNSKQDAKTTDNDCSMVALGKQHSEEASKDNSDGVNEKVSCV
Chain of Muscarinic acetylcholine receptor M1 (Homo sapiens) (P11229 whole entry, looked up): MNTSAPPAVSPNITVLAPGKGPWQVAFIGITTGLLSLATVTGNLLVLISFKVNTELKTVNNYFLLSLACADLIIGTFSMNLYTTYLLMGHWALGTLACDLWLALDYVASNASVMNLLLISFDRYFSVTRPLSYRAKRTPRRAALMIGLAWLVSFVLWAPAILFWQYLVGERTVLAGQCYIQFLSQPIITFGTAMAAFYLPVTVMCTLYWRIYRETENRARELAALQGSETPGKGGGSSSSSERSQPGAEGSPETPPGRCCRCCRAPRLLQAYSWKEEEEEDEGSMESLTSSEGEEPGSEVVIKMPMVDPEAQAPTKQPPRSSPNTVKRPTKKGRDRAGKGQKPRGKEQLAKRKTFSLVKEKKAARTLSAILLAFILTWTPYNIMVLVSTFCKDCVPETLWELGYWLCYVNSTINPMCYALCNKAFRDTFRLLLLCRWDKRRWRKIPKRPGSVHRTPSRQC
Chain of D(2) dopamine receptor (Homo sapiens) (P14416 whole entry, looked up): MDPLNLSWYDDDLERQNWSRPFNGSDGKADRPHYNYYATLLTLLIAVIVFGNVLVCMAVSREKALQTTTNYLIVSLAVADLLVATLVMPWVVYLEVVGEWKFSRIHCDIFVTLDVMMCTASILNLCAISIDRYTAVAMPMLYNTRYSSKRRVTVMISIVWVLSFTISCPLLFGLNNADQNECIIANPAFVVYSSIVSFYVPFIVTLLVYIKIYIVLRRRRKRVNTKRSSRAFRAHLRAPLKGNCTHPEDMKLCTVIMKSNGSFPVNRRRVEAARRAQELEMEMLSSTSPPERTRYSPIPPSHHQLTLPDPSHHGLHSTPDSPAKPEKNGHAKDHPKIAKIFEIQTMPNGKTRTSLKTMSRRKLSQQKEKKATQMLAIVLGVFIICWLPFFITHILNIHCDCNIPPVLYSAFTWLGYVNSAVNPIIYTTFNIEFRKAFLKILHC
Chain of Beta-2 adrenergic receptor (Homo sapiens) (P07550 whole entry, looked up): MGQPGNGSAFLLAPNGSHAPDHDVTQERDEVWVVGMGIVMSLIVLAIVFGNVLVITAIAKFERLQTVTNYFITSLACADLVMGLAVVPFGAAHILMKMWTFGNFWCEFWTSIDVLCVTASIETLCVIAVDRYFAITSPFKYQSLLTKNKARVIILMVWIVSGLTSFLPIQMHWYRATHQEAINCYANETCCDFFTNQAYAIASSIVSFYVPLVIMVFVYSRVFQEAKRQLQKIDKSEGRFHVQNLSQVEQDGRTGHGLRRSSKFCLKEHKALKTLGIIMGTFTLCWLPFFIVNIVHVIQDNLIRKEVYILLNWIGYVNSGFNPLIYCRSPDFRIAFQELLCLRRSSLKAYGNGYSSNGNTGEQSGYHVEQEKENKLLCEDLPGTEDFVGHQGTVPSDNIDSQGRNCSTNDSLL
Chain of Gonadotropin-releasing hormone receptor (Homo sapiens) (P30968 whole entry, looked up): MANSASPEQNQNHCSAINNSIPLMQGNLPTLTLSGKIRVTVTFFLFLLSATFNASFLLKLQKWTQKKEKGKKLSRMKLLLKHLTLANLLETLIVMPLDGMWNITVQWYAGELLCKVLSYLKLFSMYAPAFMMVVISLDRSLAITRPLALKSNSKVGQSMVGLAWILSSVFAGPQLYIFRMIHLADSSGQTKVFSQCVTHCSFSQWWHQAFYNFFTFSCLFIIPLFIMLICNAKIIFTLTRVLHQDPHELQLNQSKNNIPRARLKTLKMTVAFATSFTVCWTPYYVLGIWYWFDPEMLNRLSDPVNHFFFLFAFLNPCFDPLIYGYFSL

For the molecule `Oc1ccc(Cc2ccc(O)cc2)cc1`, the Potency result in experiment [1], in [2], in experiment [3], in [4], in experiment [5] and in experiment [6] was “inactive” in each case. Also, the Potency entry in experiment [7], in experiment [8], in [9], in experiment [10], in [11] and in experiment [12] was “inactive” in each case. Besides, the Potency result in [13], in experiment [14], in experiment [15] and in experiment [16] was “inactive” in each case.

For the molecule `CN1CCN(C(=O)O[C@H]2c3nccnc3C(=O)N2c2ccc(Cl)cn2)CC1`, the Potency result in [1], in experiment [2], in experiment [3], in [4], in experiment [5] and in [6] was “inactive” each time. Also, the Potency result in experiment [8], in experiment [17], in experiment [9], in experiment [18], in [10] and in experiment [11] was “inactive” throughout. In addition, the Potency entry in experiment [19], in experiment [13], in experiment [14] and in [15] was “inactive” each time.

For `CO/N=C(/C1=NOCCO1)c1ccccc1Oc1ncnc(Oc2ccccc2Cl)c1F`, the Potency result in experiment [1], in [2], in experiment [3], in [4], in [5] and in experiment [6] was “inactive” each time. Further, the Potency result in experiment [7], in experiment [8], in [10], in experiment [11], in experiment [19] and in experiment [13] was “inactive” each time. Further, the Potency result in experiment [14] and in experiment [16] was “inactive” each time.

Turning to `Oc1ccc2c3c1O[C@H]1[C@@H](O)C=C[C@H]4[C@@H](C2)NCC[C@@]341`, the Potency result in experiment [1], in experiment [2], in experiment [3], in experiment [4], in experiment [5] and in [6] was “inactive” in each case. The Potency entry in [8], in [17], in experiment [9], in experiment [18], in experiment [10] and in experiment [11] was “inactive” in each case. Besides, the Potency result in experiment [19], in experiment [12], in [13], in experiment [14], in experiment [20] and in experiment [15] was “inactive” in each case. In addition, the Potency result in experiment [16] was “inactive”.

On to `CC[C@H](C)[C@H]1O[C@]2(C=C[C@@H]1C)C[C@@H]1C[C@@H](C/C=C(\C)[C@@H](O[C@H]3C[C@H](OC)[C@@H](O[C@H]4C[C@H](OC)[C@@H](NC)[C@H](C)O4)[C@H](C)O3)[C@@H](C)/C=C/C=C3\CO[C@@H]4[C@H](O)C(C)=C[C@@H](C(=O)O1)[C@]34O)O2`, for which the Potency in experiment [1] was 9.69 µM (active); in experiment [3] it was 11 µM (active); in experiment [7], 28.9 µM (active); in [17] it was 10.2 µM (active); in experiment [10], 38.9 µM (active); in [11] it was 23.7 µM (active). Besides, the Potency in experiment [19] was 38.9 µM (active); in [14], 43.3 µM (active); in experiment [16], 13.7 µM (active). Besides, the Potency entry in experiment [2], in [4], in experiment [5], in experiment [6], in experiment [18] and in experiment [15] was “inactive” throughout.

As to `CC(Cc1ccccc1)NCCCCl` (centres undefined), the Potency entry in experiment [1], in experiment [2], in experiment [3], in experiment [4], in experiment [5] and in experiment [6] was “inactive” in each case. The Potency result in [7], in experiment [8], in [9], in [10], in experiment [11] and in [19] was “inactive” throughout. Moreover, the Potency entry in experiment [12], in [13], in experiment [14], in [20] and in experiment [15] was “inactive” throughout.

For the molecule `NNCCO`, the Potency entry in experiment [1], in [2], in experiment [3], in experiment [4], in [5] and in experiment [7] was “inactive” each time. Further, the Potency entry in [8], in experiment [17], in experiment [18], in experiment [10], in [11] and in [19] was “inactive” each time. For the same molecule, the Potency result in experiment [12], in [13], in experiment [14], in experiment [20] and in experiment [15] was “inactive” each time.
